The target in assay [1] is Lysosomal acid glucosylceramidase (Homo sapiens) (UniProt P04062). Nature of the assay: Glucocerebrosidase-p2 (AID 348; in the data active = potency below about 10 µM; also: potency is read from the fitted curve at half-maximal effect). The following applies: purified GBA, blue fluorogenic substrate, 40 min. The essentials: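 Normal human glucocerebrosidase (0.2 nM) with blue fluorogenic substrate (80 uM final) in citrate/phosphate pH 5.9 with 10mM sodium taurocholate, 0.01% tween-20; 40 min RT, NaOH/glycine stop; fluorescence Ex 365/Em 440; AC50 from a titration from 0.6 nM upwards.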

Assay [2] can be described thus: AP1 Signaling Pathway (AID 357).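 Also: ME-180 reporter cells stimulated with EGF at its EC50 level; % is scaled to controls: 0 for no effect and ±100 for the full control effect.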 Particulars: ME-180 AP-1-bla reporter, EGF-induced, beta-lactamase ratio, 5 h; at 7.69 µM (top of the series) unless noted. Summed up: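 In this screen, ME-180 cells in Opti-MEM with 0.5% dialyzed FBS received EC50 EGF and compound titrations for 5 h. AP-1 reporter beta-lactamase was detected via CCF4 ratio, giving AC50 for positive and negative modulators.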

The target of assay [3] is Cytochrome P450 1A2 (Homo sapiens) (UniProt P05177). Nature of the assay: p450-cyp1a2 (AID 410; calls by dose curve; also: potency is read from the fitted curve at half-maximal effect;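 as to activity change, negative = inhibition: -100% = full effect of reference inhibitor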). The following applies: recombinant CYP1A2, luciferin-ME demethylation, luminescence; series mostly up to 57 µM. The essentials: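 20nM CYP1A2, 100uM Luciferin-ME (=Km), 100mM KPO4; cpd 10 min RT; +NADPH regen, 60 min RT; stop/detect 20 min; luminescence. Normalized to furafylline 57 uM = full inhibition.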

The nature of assay [4]: NFAT Signaling Pathway (AID 444).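 Also: carbachol stimulus at about its EC50 of 1 µM final; % is scaled to controls: 0 for no effect and ±100 for the full control effect.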 Particulars: Jurkat NFAT-bla M1, carbachol, beta-lactamase ratio, 5 h; at 7.69 µM (top of the series) unless noted. The essentials: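 Jurkat cells carrying an NFAT-driven β-lactamase reporter and co-transfected muscarinic M1 receptor were treated with compound plus carbachol (1 uM final, an EC50 level) for 5 h at 37 °C. CCF4 loading followed for 1 h at RT; 460/530 nm ratio gave %activity.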

Assay [5] concerns the target Glucocorticoid receptor (Homo sapiens) (UniProt P04150). Nature of the assay: GR-EFC Redistribution (AID 451; calls by dose curve; also: potency is read from the fitted curve at half-maximal effect). Particulars: CHO-K1 GR-EFC translocation, beta-gal luminescence, 2 h. Summed up: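 CHO-K1 cells stably expressing nuclear-localized β-gal enzyme acceptor and GR fused C-terminally to the enzyme donor fragment; ligand-driven nuclear translocation restores β-gal by complementation. Compounds titrated up to 46 uM final, 2 h at 37 °C; luminescence read.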

Assay [6] concerns the target Mitogen-activated protein kinase 10 (Mus musculus) (UniProt Q61831). Nature of the assay: JNK3 AlphaScreen Assay (AID 530).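 Also: kinase came from lysate of stimulated human HepG2 cells; signal reports phosphorylation of biotinylated GST-cJun 1-79 at Ser73 with 10 µM ATP; % is scaled to controls: 0 for no effect and ±100 for the full control effect.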 The following applies: JNK3 lysate, c-Jun phosphorylation; series mostly up to 57.1 µM. The essentials:
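Biotinylated GST-cJun(1-79) served as substrate for JNK3 in HepG2 lysates stimulated with IL-1beta and TNF-alpha. ATP was 10 uM final, pH 7.6. Ser73 phosphorylation was quantified by AlphaScreen (680 nm excitation).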
(In general: In Alpha technology, singlet oxygen from a donor bead excites a nearby acceptor bead.)

Assay [7] addresses Cytochrome P450 3A4 (Homo sapiens) (UniProt P08684). Nature of the assay: qHTS Assay for Inhibitors and Substrates of Cytochrome P450 3A4 (AID 884; active = well fitted curve in the direction sought with a large enough effect; an effect the other way counts as inactive or inconclusive; also: potency is read from the fitted curve at half-maximal effect; nearly all actives have a fitted effect of over 50% in size). Particulars: recombinant CYP3A4, Luciferin-PPXE luminescence; series mostly up to 57.1 µM. The essentials: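 Luminescent readout of luciferin produced by CYP3A4 (20 nM) dealkylation of Luciferin-PPXE, 25 uM (its KM). NADPH-driven reaction ran 60 min at RT after 10 min compound preincubation; data scaled to 57 uM ketoconazole as 100% inhibition.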
A general note: In qHTS, concentration-response curves come from the screen itself.

Assay [8] has the same target. Nature of the assay: qHTS Assay for Activators of Cytochrome P450 3A4 (AID 885; active = well fitted curve in the direction sought with a large enough effect; an effect the other way counts as inactive or inconclusive; also: nearly all actives have a fitted effect of over 65% in size). Particulars: recombinant CYP3A4, Luciferin-PPXE luminescence, 60 min; series mostly up to 57.1 µM. Summed up: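 Activators are scored by enhanced luminescence from CYP3A4 conversion of luciferin-PPXE (25uM, equal to KM) to luciferin, after 60 min at RT with an NADPH-regenerating system.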

In assay [9] the target is Cytochrome P450 2D6 (Homo sapiens) (UniProt P10635). Nature of the assay: qHTS Assay for Inhibitors and Substrates of Cytochrome P450 2D6 (AID 891; active = well fitted curve in the direction sought with a large enough effect; an effect the other way counts as inactive or inconclusive; also: potency is read from the fitted curve at half-maximal effect; nearly all actives have a fitted effect of over 60% in size). Particulars: recombinant CYP2D6, luciferin-ME EGE luminescence; series mostly up to 57.1 µM. The essentials:
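Luminescent read-out of luciferin formed by 5 nM human CYP2D6 demethylating 30 uM Luciferin-ME EGE (Km level) over 60 min at room temperature after NADPH regeneration addition. Data normalized to full inhibition by 1.43 uM quinidine.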

A short description of assay [10]: Confirmation and Secondary Assay for Modulators of Hemoglobin Beta Chain Splicing at IVS2 654 locus (AID 910; active = well fitted curve in the direction sought with a large enough effect; an effect the other way counts as inactive or inconclusive; also: % of control where 0% means no effect). Particulars: HeLa EGFP-654 splicing reporter, GFP fluorescence, 48 h; series mostly up to 38.3 µM. The essentials:
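HeLa cells stably carrying EGFP interrupted by mutant beta-globin IVS2-654 intron (CMV-driven) were treated with compound for 2 days at 37C; corrected splicing was scored as total peak GFP intensity per well (488 nm excitation, 500-520 nm emission).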

Assay [11] in a line: qHTS Assay for Lipid Storage Modulators (AID 1519; calls by dose curve). Particulars: Drosophila S3 cells, BODIPY lipid droplet/cell ratio, laser cytometry, cells loaded with oleic acid; for activity change, negative = inhibition: at 57.5 µM (top of the series). Summed up: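 Cells seeded at 5,000 per well were treated with compounds over a concentration series and loaded with oleic acid (400 uM, as added). Lipid droplet fluorescence (488 nm excitation, 500-530 nm channel) was read by laser-scanning cytometry and normalized to 20 uM Triacsin C.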

The target in assay [12] is Ubiquitin carboxyl-terminal hydrolase 1 (Homo sapiens) (UniProt O94782). Nature of the assay: Inhibitors of USP1/UAF1: Pilot qHTS (AID 504865; active = well fitted curve in the direction sought with a large enough effect; an effect the other way counts as inactive or inconclusive; also: nearly all actives have a fitted effect of over 35% in size; also: potency is read from the fitted curve at half-maximal effect). The following applies: purified USP1/UAF1, Ub-rhodamine cleavage fluorescence; series mostly up to 54.9 µM. Summed up: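 USP1/UAF1 complex (1nM) preincubated with compound 15 min at room temperature, then Ub-Rho substrate (150nM final) added. Fluorescence read kinetically at 480/540 nm, 6 reads every 60 seconds. Buffer: 50mM HEPES pH 7.8, 0.5mM EDTA, 0.1 mg/ml BSA, 1mM TCEP, 0.01% Tween-20.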

The target of assay [13] is 3',5'-cyclic-AMP phosphodiesterase 4B (Homo sapiens) (UniProt Q07343). Nature of the assay: qHTS Assay for Inhibitors of PDE-IV (AID 607; active = well fitted activation curve with a large enough effect in the main read-out, with a control signal flat, not every such curve was filed as active; also: % of control where 0% means no effect). The following applies: HEK293 ACTOne CNG channel cells, membrane potential fluorescence; series mostly up to 22.9 µM. The essentials: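 The readout is membrane depolarisation from a cAMP-sensing CNG channel, detected with a potential dye at ex 535/em 590. Cells were HEK293-derived (endogenous PDE-IV) at 1000 cells/well, titrated up to 22.9 uM final.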

Assay [14] is described as follows: Confirmation and Secondary Assay for Modulators of Hemoglobin Beta Chain Splicing at IVS2 705 locus (AID 930; active = well fitted curve in the direction sought with a large enough effect; an effect the other way counts as inactive or inconclusive;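 also: HeLa cells stably expressing the EGFP-705 splicing reporter; GFP fluorescence per well restored by corrected splicing of the IVS2-705 intron in EGFP; % of control where 0% means no effect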). The following applies: HeLa EGFP-705 splicing reporter, GFP fluorescence, 48 h; series mostly up to 38.3 µM. The essentials: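 Read-out: total peak GFP fluorescence per well (488 nm excitation, 500-520 nm emission) by laser-scanning cytometry. Cells: HeLa EGFP-705 splicing reporter, 2 days compound exposure in Optimem/2% FCS.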

Assay [15] in a line: Stat Signaling Pathway (AID 446).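 Also: ME-180 cervical cancer cells given 40 pM IL-6 alongside compound; SIE-controlled beta-lactamase reporter measured as 460/530 nm FRET emission ratio; % is scaled to controls: 0 for no effect and ±100 for the full control effect.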 The following applies: ME-180 (cervical carcinoma) SIE beta-lactamase reporter, IL-6 stimulated, 5 h; at 7.69 µM (top of the series) unless noted. The essentials: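 Emission at 460 and 530 nm (excitation 405 nm) reports SIE-controlled beta-lactamase in ME-180 cells. Cells received compound with 40 pM IL-6 for 5 hrs at 37 C; data scaled between 300 pM IL-6 and 125 nM JAK-inhibitor controls.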

Assay [16] addresses Glucocorticoid receptor (Homo sapiens) (UniProt P04150). Nature of the assay: GR-GFP Redistribution (AID 450;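 active = compounds whose dose series gives a full or clear partial fitted curve of increased nuclear translocation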; also: potency is read from the fitted curve at half-maximal effect). The following applies: U2OS GR-GFP nuclear translocation, laser cytometry, 2 h.
[17] abbreviates: measured here: cell count channel max response.
[18] abbreviates: measured here: lipid channel max response.

Results filed as inconclusive are left out. Calls of active or inactive are those of the source. Unless noted, calls follow the shape of the dose curve; as a rule, active = well fitted curve in either direction with a large enough effect (not every such curve was filed as active); inconclusive = small, poorly fitted or top-dose-only effect, or another doubt; inactive = flat fitted curve, though single readings scatter.

Sequence of 3',5'-cyclic-AMP phosphodiesterase 4B (Homo sapiens) (Q07343 whole entry, looked up): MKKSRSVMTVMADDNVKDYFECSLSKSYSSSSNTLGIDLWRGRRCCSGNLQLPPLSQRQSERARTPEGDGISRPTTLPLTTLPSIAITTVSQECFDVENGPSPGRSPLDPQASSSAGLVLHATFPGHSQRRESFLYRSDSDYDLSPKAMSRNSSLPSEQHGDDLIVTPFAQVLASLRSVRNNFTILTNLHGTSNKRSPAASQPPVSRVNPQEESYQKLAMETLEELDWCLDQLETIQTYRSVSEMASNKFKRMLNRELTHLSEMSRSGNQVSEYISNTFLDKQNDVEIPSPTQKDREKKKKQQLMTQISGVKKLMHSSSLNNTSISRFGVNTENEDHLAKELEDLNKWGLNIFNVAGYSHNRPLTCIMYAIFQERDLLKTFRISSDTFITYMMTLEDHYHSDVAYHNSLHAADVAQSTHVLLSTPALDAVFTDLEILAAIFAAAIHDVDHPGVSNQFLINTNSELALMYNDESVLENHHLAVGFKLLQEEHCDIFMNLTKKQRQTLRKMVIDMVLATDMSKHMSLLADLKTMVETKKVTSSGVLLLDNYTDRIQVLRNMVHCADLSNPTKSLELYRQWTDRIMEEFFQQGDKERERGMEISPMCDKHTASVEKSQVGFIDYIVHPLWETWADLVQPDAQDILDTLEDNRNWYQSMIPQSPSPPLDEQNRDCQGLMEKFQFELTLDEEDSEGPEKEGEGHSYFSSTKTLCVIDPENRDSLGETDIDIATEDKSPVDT
Sequence of Cytochrome P450 3A4 (Homo sapiens) (P08684 whole entry, looked up): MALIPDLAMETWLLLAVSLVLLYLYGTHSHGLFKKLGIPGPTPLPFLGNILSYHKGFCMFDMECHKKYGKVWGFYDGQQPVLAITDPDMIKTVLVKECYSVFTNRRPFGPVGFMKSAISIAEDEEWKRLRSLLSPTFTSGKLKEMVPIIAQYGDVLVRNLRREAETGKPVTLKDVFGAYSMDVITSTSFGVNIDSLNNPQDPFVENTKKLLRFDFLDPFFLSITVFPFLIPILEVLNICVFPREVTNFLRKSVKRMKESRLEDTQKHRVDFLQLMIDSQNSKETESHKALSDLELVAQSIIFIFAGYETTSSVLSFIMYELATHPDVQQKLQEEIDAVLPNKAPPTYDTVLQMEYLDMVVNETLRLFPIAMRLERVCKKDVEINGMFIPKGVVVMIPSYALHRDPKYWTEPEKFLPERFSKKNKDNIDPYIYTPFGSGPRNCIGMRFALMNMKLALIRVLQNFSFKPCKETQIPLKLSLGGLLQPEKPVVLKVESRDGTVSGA
Sequence of Lysosomal acid glucosylceramidase (Homo sapiens) (P04062 whole entry, looked up): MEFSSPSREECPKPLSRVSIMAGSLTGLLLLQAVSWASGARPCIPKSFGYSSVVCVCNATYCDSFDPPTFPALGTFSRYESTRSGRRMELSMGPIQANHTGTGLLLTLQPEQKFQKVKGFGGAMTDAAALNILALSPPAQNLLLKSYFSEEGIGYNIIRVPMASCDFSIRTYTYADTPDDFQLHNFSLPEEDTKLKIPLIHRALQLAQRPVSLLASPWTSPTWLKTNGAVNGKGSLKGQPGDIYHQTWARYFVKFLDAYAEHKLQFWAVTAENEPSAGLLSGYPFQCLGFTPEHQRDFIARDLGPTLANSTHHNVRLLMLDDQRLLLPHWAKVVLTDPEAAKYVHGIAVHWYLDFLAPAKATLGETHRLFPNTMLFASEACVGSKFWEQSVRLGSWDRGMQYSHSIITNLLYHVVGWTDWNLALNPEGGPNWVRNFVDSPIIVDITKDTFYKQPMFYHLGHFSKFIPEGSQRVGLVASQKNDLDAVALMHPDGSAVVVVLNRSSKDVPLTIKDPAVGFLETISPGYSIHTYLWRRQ
Sequence of Glucocorticoid receptor (Homo sapiens) (P04150 whole entry, looked up, the tested form may be a part): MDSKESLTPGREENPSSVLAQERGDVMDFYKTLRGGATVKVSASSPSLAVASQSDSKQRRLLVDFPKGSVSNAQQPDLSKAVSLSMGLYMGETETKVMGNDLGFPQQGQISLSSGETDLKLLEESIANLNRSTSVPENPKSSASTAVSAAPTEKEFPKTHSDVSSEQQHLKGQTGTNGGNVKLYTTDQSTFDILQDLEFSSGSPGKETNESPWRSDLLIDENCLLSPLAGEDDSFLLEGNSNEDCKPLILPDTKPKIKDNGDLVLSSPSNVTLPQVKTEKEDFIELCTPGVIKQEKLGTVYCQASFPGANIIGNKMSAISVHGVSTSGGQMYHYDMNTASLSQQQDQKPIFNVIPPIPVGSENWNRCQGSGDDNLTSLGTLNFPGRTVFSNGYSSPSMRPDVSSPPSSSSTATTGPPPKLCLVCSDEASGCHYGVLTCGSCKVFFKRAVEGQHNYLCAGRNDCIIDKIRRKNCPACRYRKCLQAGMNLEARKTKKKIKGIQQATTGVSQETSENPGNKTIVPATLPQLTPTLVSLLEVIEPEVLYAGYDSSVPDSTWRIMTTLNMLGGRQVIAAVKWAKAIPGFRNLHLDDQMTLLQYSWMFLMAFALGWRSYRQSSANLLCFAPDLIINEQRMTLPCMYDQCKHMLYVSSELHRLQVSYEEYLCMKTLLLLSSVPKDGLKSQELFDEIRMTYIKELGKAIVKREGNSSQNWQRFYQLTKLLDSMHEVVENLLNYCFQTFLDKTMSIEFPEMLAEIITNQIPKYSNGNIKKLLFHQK
Sequence of Cytochrome P450 1A2 (Homo sapiens) (P05177 whole entry, looked up): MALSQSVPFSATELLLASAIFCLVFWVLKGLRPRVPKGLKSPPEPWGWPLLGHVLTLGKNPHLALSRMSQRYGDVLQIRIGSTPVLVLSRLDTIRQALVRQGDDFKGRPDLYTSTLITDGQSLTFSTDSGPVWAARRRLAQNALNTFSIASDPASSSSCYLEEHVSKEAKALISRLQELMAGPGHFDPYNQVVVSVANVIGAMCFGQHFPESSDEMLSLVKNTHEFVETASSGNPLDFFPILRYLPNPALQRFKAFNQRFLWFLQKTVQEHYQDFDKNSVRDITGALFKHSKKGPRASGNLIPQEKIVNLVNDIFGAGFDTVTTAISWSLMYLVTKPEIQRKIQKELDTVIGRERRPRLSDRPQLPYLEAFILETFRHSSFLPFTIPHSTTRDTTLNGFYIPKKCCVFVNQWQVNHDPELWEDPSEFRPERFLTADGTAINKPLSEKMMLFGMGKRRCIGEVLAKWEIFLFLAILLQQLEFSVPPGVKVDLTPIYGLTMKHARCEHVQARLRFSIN
Sequence of Ubiquitin carboxyl-terminal hydrolase 1 (Homo sapiens) (O94782 whole entry, looked up): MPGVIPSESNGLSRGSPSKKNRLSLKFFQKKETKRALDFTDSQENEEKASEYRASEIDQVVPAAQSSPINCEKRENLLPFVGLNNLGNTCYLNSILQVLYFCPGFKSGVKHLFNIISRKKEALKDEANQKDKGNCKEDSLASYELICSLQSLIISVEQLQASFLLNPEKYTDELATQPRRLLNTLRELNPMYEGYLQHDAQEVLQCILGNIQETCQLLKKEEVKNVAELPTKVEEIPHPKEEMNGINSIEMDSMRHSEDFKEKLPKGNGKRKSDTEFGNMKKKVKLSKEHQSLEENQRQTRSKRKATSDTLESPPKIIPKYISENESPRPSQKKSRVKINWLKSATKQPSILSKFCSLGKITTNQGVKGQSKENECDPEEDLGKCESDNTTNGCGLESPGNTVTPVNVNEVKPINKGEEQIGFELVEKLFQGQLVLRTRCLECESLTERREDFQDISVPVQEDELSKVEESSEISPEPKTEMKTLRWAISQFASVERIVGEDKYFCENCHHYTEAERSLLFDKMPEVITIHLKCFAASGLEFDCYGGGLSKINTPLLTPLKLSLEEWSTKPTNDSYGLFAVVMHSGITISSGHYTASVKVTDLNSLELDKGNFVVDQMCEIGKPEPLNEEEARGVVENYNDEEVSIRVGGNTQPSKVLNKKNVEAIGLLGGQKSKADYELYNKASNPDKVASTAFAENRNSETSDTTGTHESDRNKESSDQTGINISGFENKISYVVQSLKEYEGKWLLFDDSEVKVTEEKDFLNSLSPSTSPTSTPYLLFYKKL
Sequence of Cytochrome P450 2D6 (Homo sapiens) (P10635 whole entry, looked up): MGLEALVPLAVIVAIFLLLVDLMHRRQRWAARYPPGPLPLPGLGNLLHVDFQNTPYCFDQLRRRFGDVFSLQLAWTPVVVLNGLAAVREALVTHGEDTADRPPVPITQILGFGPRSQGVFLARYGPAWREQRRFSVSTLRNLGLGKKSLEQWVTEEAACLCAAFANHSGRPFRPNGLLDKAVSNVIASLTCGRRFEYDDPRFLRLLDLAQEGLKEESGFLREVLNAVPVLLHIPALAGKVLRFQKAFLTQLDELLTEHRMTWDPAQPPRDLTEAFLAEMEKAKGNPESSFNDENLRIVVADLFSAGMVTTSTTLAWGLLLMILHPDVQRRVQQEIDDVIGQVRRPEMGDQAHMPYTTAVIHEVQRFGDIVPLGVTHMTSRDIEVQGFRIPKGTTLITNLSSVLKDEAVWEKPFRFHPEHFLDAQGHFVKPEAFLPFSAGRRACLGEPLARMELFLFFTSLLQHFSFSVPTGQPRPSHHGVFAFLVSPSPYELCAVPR

Consider `COc1ccccc1-c1nccc(NCc2cccc(C)c2)n1`, for which the Potency was > 11.4 µM (inactive) in [1]; 0.631 µM (active) in assay [3]; > 46 µM (inactive) in assay [5]; 6.31 µM (active) in assay [7]; 1.58 µM (active) in [9]; 22.4 µM (active) in assay [12]. In addition, the activity change, negative = inhibition in [2] is -2.08% (inactive); in assay [4] it was -5.48% (inactive); in assay [11] it was -4.4% (inactive). Also, the Potency result in assay [6], in assay [8] and in assay [10] was “inactive” throughout. The max response in assay [11] (setting [17]) was -19.8%; in assay [11] (setting [18]) it was -23.8%.
Take `N#Cc1ccccc1-c1cncnc1NCc1cccnc1`: the figures for the Potency in [1], in assay [3] and in assay [5] were > 11.4 µM (inactive), 0.0631 µM (active) and > 46 µM (inactive), respectively. In addition, the activity change, negative = inhibition in [2] was -25.2% (inactive); in [4], 5.72% (inactive); in [11], 4.31% (inactive). The Potency entry in assay [6], in [13], in assay [8] and in assay [12] was “inactive” in each case. For the same compound, in assay [14], the result was inactive. In addition, the values for the max response in assay [11] (setting [17]) and in [11] (setting [18]) were 7.61% and 12.5%, respectively.
With `O=C(c1cc(C(F)(F)F)cc(C(F)(F)F)c1)N1CCC[C@@]2(CCN(c3ccncc3)C2)C1`, the results for the Potency in assay [1], in assay [5] and in [7] were > 11.4 µM (inactive), > 46 µM (inactive) and 6.31 µM (active), respectively. In addition, the activity change, negative = inhibition in assay [2] was 6.68% (inactive); in [11] it was 1.83% (inactive). Besides, the Potency result in assay [3], in assay [6], in [13] and in [8] was “inactive” throughout. For the same compound, the activity, negative = inhibition in assay [15] was 1.59% (inactive). Also, the max response in assay [11] (setting [17]) was -11%; in assay [11] (setting [18]) it was -5.86%.
On to `CN(C)Cc1ccccc1-c1ccc2ncnc(NC3CC3)c2c1`, for which the values for the Potency in assay [1], in [16] and in [5] were > 11.4 µM (inactive), > 46 µM (inactive) and > 46 µM (inactive), respectively. The values for the activity change, negative = inhibition in assay [2], in assay [4] and in [11] were 24% (inactive), -9.4% (inactive) and 9.69% (inactive), respectively. In assay [15], the activity, negative = inhibition is -14.6% (inactive). Moreover, the Potency entry in assay [6], in [13], in assay [10] and in assay [12] was “inactive” in each case. The result in assay [14] was inactive. In addition, the max response came to 12.6% in assay [11] (setting [17]) and 24.1% in [11] (setting [18]).
Regarding `COc1ccc(Oc2ncc3nc(-c4cc(F)cc(F)c4)c(=O)n(C)c3n2)cc1`, the Potency in assay [1] was > 11.4 µM (inactive); in assay [3] it was 3.16 µM (active); in [16], > 9.22 µM (inactive); in assay [5] it was > 46 µM (inactive); in assay [7] it was 5.01 µM (active). Also, the activity change, negative = inhibition in assay [2] was 18.9% (inactive); in assay [4], -15.3% (inactive); in [11], -5.54% (inactive). Further, the Potency entry in [6] and in assay [8] was “inactive” in each case. The max response in [11] (setting [17]) is 13.4%; in assay [11] (setting [18]), -2.06%.
In the case of `c1ccc(-c2ccc(N3CC[C@@]4(CCCNC4)C3)cc2)cc1`, the Potency in [1] was > 11.4 µM (inactive); in assay [3], 12.6 µM (active); in [5] it was > 46 µM (inactive). Moreover, the activity change, negative = inhibition was 16.6% (inactive) in assay [2], 10.5% (inactive) in assay [4] and 4.33% (inactive) in assay [11]. Further, the Potency result in [6] and in assay [13] was “inactive” in each case. The max response in [11] (setting [17]) was found to be 9.08%; in assay [11] (setting [18]), 15.2%.

These data come from PubChem BioAssay (NCATS).
